Assay results from the supplement of paper PMC11417369.
± gives the standard deviation of the averaged measurements. The full ranking holds about 25,000 sequences; the median of “ln(normalized median fluorescence intensity)” is about 10, and the highest 2% start at about 12. This excerpt belongs to a sample that is enriched for the highest values.

Each sequence was assayed on PfAP2-G AP2 domain (GST-tagged) (assay: gcPBM binding intensity (ln(normalized median fluorescence intensity)); higher = stronger DNA binding).
Outline: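 Alexa488 anti-GST antibody, scanned at 488 nm, detected GST-tagged P. falciparum DNA-binding domains that had been expressed in E. coli and incubated for 1 h on an Agilent 4 × 180k array. The array carried primer-extended double-stranded 36-bp intergenic genomic probes and negative controls. Binding intensity is the highest Masliner-normalised natural-log median intensity across replicate spots of either orientation of each probe.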
For “ACATATATTTCAAAGTGTACGCACAATTTTTTTTAC [XGTACX_site6166]”, the “gcPBM binding intensity (ln)” value was 11.7 ± 1.
With “AAGATAAAATTATGTAGTACAAAAAAAAATAAAAAA [XGTACX_site139]” the “gcPBM binding intensity (ln)” value was 11.7 ± 0.91.
In the case of “TAATGCATTTTCGCATGTACATATTTCTCTTTATAT [XGTACX_site8915]”, the “gcPBM binding intensity (ln)” value is reported as 11.1 ± 0.71.
“AAATGAAATAAATGTAGTACACATATACAATATATA [XGTACX_site6951]” was tested, and the “gcPBM binding intensity (ln)” value was 11.7 ± 1.1.
“ACTGTAAAAGGATTTACACACATATTTACATTTACA [CACACA_site519]” was tested, and the “gcPBM binding intensity (ln)” value was 10.01 ± 0.021.
“TCTTATGATGGAATGTTAAATATTACATTTTGTTTA [TGCATGCA_negctrl_site503]” was tested, and the “gcPBM binding intensity (ln)” value was 9.51 ± 0.22.
In the case of “TATTTTTTTAAAATAGGTACACAATCAAACATTTAT [XGTACX_site8785]”, the “gcPBM binding intensity (ln)” value is reported as 11.4 ± 0.97.
With “TATACGCATATTTTTACACACATATTTTTTCATATA [CACACA_site2546]” the “gcPBM binding intensity (ln)” value was 10.02 ± 0.049.
“GATTTTAATGGGTGTACACATTTATTTATATAAAGT [CACACA_site5317]” was tested, and the “gcPBM binding intensity (ln)” value was 11.7 ± 0.93.
“TTTATTTATTATTATGTACACACTATATTAAAACAT [CACACA_site700]” was tested, and the “gcPBM binding intensity (ln)” value was 11.4 ± 0.87.
With “AAGAAAATTAAATTAACACACATAAATATATATATA [CACACA_site1664]” the “gcPBM binding intensity (ln)” value was 9.85 ± 0.28.
For “GGGGGCTTTTATAAAAGTACAAAATGAATAAAAATT [XGTACX_site2393]”, the “gcPBM binding intensity (ln)” value was 11.4 ± 0.97.
In the case of “ATAAAATAAATATAACCACACACGAAAGAGAGAGAA [CACACA_site9075]”, the “gcPBM binding intensity (ln)” value is reported as 10.09 ± 0.057.
“GCTATATATTACAATCGTACAATATATATATATATA [XGTACX_site6730]” was tested, and the “gcPBM binding intensity (ln)” value was 10.8 ± 0.68.
“TATATATTCCTCCATAGTACAATAATAAAGATAAAA [XGTACX_site5785]” was tested, and the “gcPBM binding intensity (ln)” value was 10.6 ± 0.35.
For “AAAAAAAAATTGTGTACACATAATTATATCATATGT [CACACA_site4500]”, the “gcPBM binding intensity (ln)” value was 11.7 ± 0.89.
For “AATGTACAAATACGTACACACATATATATATATATA [CACACA_site1542]”, the “gcPBM binding intensity (ln)” value was 11.6 ± 0.93.
With “AAAAAAAAAAAAAGTACACACTTTTGCGTACATGTA [CACACA_site7449]” the “gcPBM binding intensity (ln)” value was 12 ± 0.98.
In the case of “TGTTTATTTTTAAAAAGTACATATTTAAAAAACTTC [XGTACX_site271]”, the “gcPBM binding intensity (ln)” value is reported as 11.4 ± 1.
In the case of “ATTTATTTTCTGTGTACACATATGTTGGGTATTTTA [CACACA_site5902]”, the “gcPBM binding intensity (ln)” value is reported as 11.7 ± 0.96.
“TTATGTACAATTTCTTCTTTCTTTTTTCCTAAAGAC [CACACA_negctrl_site1193]” was tested, and the “gcPBM binding intensity (ln)” value was 11.1 ± 0.57.
In the case of “TTTATGGAATAATCACGTACACACAAGAAAAAAAAA [XGTACX_site985]”, the “gcPBM binding intensity (ln)” value is reported as 11.4 ± 0.91.
With “TAAAATTTTGTTTGTTGTACTTATTTTCGTGTCAAC [XGTACX_site8277]” the “gcPBM binding intensity (ln)” value was 11.6 ± 1.
“ATATATATATATAATGCACACATTATGAATTATGTA [CACACA_site3384]” was tested, and the “gcPBM binding intensity (ln)” value was 9.9 ± 0.42.
In the case of “TAAATTTTTTTTTTTTGTACACAAAAATATAATATT [XGTACX_site8151]”, the “gcPBM binding intensity (ln)” value is reported as 11.4 ± 0.98.
“TAATTATTATTAATAGTACACACTATGGCATTTCAA [CACACA_site2488]” was tested, and the “gcPBM binding intensity (ln)” value was 11.1 ± 0.84.
For “CGGCACATTCTATATACACACATATAAATATATACA [CACACA_site566]”, the “gcPBM binding intensity (ln)” value was 9.97 ± 0.042.
“TATATCTACTACACACGTACACAAAATAAGATACCT [XGTACX_site7886]” was tested, and the “gcPBM binding intensity (ln)” value was 11.5 ± 0.97.
In the case of “AAAAAAAAAAAAAGTACACACATACAGATAAATATA [CACACA_site5067]”, the “gcPBM binding intensity (ln)” value is reported as 11.6 ± 1.
“TAAAAAAAAACATATACACACAAAAACGTACACATA [CACACA_site1354]” was tested, and the “gcPBM binding intensity (ln)” value was 11.8 ± 1.1.
In the case of “ATTTTTTAAAATATTTGTACATATATAATGCATATA [XGTACX_site7026]”, the “gcPBM binding intensity (ln)” value is reported as 11 ± 0.64.
For “TCACATATATATTAATGTACATATATTTTTTATGTA [XGTACX_site5125]”, the “gcPBM binding intensity (ln)” value was 11.2 ± 0.54.
“GTATGTATATTTATCTGTACATATTTATGTATTCTT [XGTACX_site2112]” was tested, and the “gcPBM binding intensity (ln)” value was 11.2 ± 0.64.
In the case of “TCAGAGTGAAGTTATACACACATGGTTTTTTTTTTT [CACACA_site2116]”, the “gcPBM binding intensity (ln)” value is reported as 9.875 ± 0.021.
“TATATTTATTTTCTGTGTACACATATGTTGTGTATT [XGTACX_site7640]” was tested, and the “gcPBM binding intensity (ln)” value was 11.6 ± 1.
In the case of “AATAAACATATATGTACACACATATACATATATATA [CACACA_site2848]”, the “gcPBM binding intensity (ln)” value is reported as 11.4 ± 1.2.
With “GTATATATATATAAAAGTACATGTTATGAAAAAAAA [XGTACX_site5410]” the “gcPBM binding intensity (ln)” value was 11.3 ± 0.81.
In the case of “TTTTTTTTTTTTTTTTTTATATTTCATAATTTCATT [XGTACX_negctrl_site579]”, the “gcPBM binding intensity (ln)” value is reported as 9.33 ± 0.71.
In the case of “TCATACATTTTCCTTGCACACATTTATAATTAATGT [CACACA_site614]”, the “gcPBM binding intensity (ln)” value is reported as 10.5 ± 0.17.
In the case of “ATATTTAAAGAATAAGTGCAAAATGTAATTAATTTT [GTGCAC_site9901]”, the “gcPBM binding intensity (ln)” value is reported as 10.065 ± 0.007.
With “AGTTTCCATATGAGGTGTACATATATAATTTATTAT [XGTACX_site2369]” the “gcPBM binding intensity (ln)” value was 11.6 ± 0.71.
“ATAAATAAAATAAAAGCACACAAAATGTAAATAATT [CACACA_site8895]” was tested, and the “gcPBM binding intensity (ln)” value was 10.04 ± 0.057.
With “ATTCTTTTATTTAGTAGTACATTTGTATTTTATTCA [XGTACX_site5790]” the “gcPBM binding intensity (ln)” value was 11.5 ± 0.95.
In the case of “AAATATATATTCATGTGTACACACAAAAAAAAATAA [XGTACX_site4552]”, the “gcPBM binding intensity (ln)” value is reported as 11.6 ± 0.84.
In the case of “ATAAGCTCATGCAGGTGTACACAAAAAGAAAAAAAA [XGTACX_site2433]”, the “gcPBM binding intensity (ln)” value is reported as 11.6 ± 0.81.
In the case of “AAATTAATGTATATGTGAAGCAAGGGATGCGGCAGA [CACACA_negctrl_site406]”, the “gcPBM binding intensity (ln)” value is reported as 10.2 ± 0.12.
For “TATTATAATTTTATATGTACACATATATAAATATAT [XGTACX_site4054]”, the “gcPBM binding intensity (ln)” value was 11.4 ± 1.1.
With “TTTTCATGTTGTAAAGCATGCTTTACTCATAAAAAA [TGCATGCA_site917]” the “gcPBM binding intensity (ln)” value was 9.95 ± 0.23.
In the case of “ATATACTATATTTTAACACACAAAAAAAAAAAATAT [CACACA_site1091]”, the “gcPBM binding intensity (ln)” value is reported as 9.985 ± 0.035.
For “GGGGGGAGGGTGAATACACACGTAATAATCATAAAC [CACACA_site8502]”, the “gcPBM binding intensity (ln)” value was 11.6 ± 0.79.
For “TTTTGGATCATTTGTTGTACATATGCAAAAAAAAAA [XGTACX_site3157]”, the “gcPBM binding intensity (ln)” value was 11.3 ± 0.91.
For “CAAAGGAAATGGTGTACACAATTTTTCCTTTTTCGT [CACACA_site4800]”, the “gcPBM binding intensity (ln)” value was 11.8 ± 1.2.
For “GACATATTCCCCCCCACACACACACCCACATACATA [CACACA_site2302]”, the “gcPBM binding intensity (ln)” value was 11.8 ± 0.71.
In the case of “AAAAAAGGTAAAAAAAGTACAAAAAAAAAATTAAAA [XGTACX_site6993]”, the “gcPBM binding intensity (ln)” value is reported as 11.3 ± 0.88.
With “ATATATATATACATATGTACATATAAAATAATTTTG [XGTACX_site3731]” the “gcPBM binding intensity (ln)” value was 11.1 ± 0.74.
In the case of “AATTTTTTTTTTAGACGTACAAGAAAAAACAAAAAA [XGTACX_site4990]”, the “gcPBM binding intensity (ln)” value is reported as 11.7 ± 0.75.
